# About 1,000 (1.4%) of roughly 69,000 compounds showed an effect of 50% or more. Many of the other results were omitted from the sample, so strong results are more common in it than they were.
# Tested on: Leishmania donovani
# Assay: Leishmania intramacrophage assay
# Format: functional, organism-based
# Design: scale not given: in the data most compounds retested in dose-response had high values
compound,measurement,setting,value
Cc1cc(=O)n2nc(Oc3ccc(Cl)c(C)c3)sc2n1,Percent Effect,"30.3 µM, […]",74.91%
Cc1cc(=O)n2nc(Oc3cc(Cl)cc(Cl)c3)sc2n1,Percent Effect,"30.3 µM, […]",-38.32%
Cc1cc(=O)n2nc(Oc3ccc(F)c(F)c3)sc2n1,Percent Effect,"30.3 µM, […]",-0.08982%
COC(=O)NC1(C(=O)NCc2ccc(-c3ccn[nH]3)cc2)CCCC1,Percent Effect,"30.3 µM, […]",3.496%
CCNC(=O)c1sccc1N(C)S(=O)(=O)c1ccc(Cl)cc1,Percent Effect,"30.3 µM, […]",2.943%
CNC(=O)c1sccc1N(C)S(=O)(=O)c1ccc(Cl)cc1,Percent Effect,"30.3 µM, […]",77.15%
CC(C)NC(=O)c1sccc1N(C)S(=O)(=O)c1ccc(Cl)cc1,Percent Effect,"30 µM, 30.03 µM",7.242%
Cc1ccc(C(=O)NC(C)CN2CCCC2=O)c(=O)[nH]1 (stereo not given),Percent Effect,"30 µM, 30.03 µM",6.193%
Cc1ccc(C(=O)NC(CN2CCCC2=O)c2ccccc2)c(=O)[nH]1 (stereo not given),Percent Effect,"30 µM, 30.03 µM",-14.78%
Cc1ccc(C(=O)NCC(C)CN2CCCC2=O)c(=O)[nH]1 (stereo not given),Percent Effect,"30.3 µM, […]",59.27%
Nc1nc(N)c2c(n1)OC1(CCCN(Cc3nccs3)CC1)C2 (stereo not given),Percent Effect,"30.3 µM, […]",27.22%
Cc1cc(CN(C)c2nc(-c3ccco3)nc3c2CCN(C)CC3)on1,Percent Effect,"30.3 µM, […]",-83.89%
Cc1nonc1CN(C)c1nc(-c2ccco2)nc2c1CCN(C)CC2,Percent Effect,"30.3 µM, […]",55.96%
Cc1noc(CN(C)c2nc(-c3ccco3)nc3c2CCN(C)CC3)n1,Percent Effect,"30.3 µM, […]",-34.19%
Cc1cccc(CN2C(=O)CO[C@@H]3CN(Cc4cnn(C)c4)C[C@H]32)c1.O=C(O)C(F)(F)F.O=C(O)C(F)(F)F,Percent Effect,"30.3 µM, […]",15.94%
CC(C)(C)CNC(=O)c1ccc(C(=O)O)nc1,Percent Effect,"30.3 µM, […]",60.75%
CC(C)(C)CNC(=O)c1ccc(C(=O)O)cc1,Percent Effect,"30.3 µM, […]",40.51%
CC(C)(C)CNC(=O)c1ccc(C(=O)O)cn1,Percent Effect,"30.3 µM, […]",-11.9%
Cc1ccc(-c2ncc(CN3CCOC(c4ccco4)C3)s2)o1 (stereo not given),Percent Effect,"30.3 µM, […]",-6.468%
COC(=O)CCCN(C)C(c1cccnc1)c1ccc(F)cc1F (stereo not given),Percent Effect,"30.3 µM, […]",21.57%
CC(C)N1CC(c2ncc(-c3ccc4c(c3)OCCO4)[nH]2)CC1=O (stereo not given),Percent Effect,"30.3 µM, […]",26.45%
O[C@H]1[C@H](NCCc2ccccn2)c2ccccc2C12CCNCC2,Percent Effect,"30.3 µM, […]",-16.64%
Cc1ccc(CCN[C@@H]2c3ccccc3C3(CCNCC3)[C@H]2O)s1,Percent Effect,"30.3 µM, […]",84.2%
COc1ccccc1CCN[C@@H]1c2ccccc2C2(CCNCC2)[C@H]1O,Percent Effect,"30.3 µM, […]",35.47%
CNC(=O)[C@@H]1C[C@H]2CN(Cc3csc(C)n3)C[C@H]2N1C(C)C.O=C(O)C(F)(F)F.O=C(O)C(F)(F)F,Percent Effect,"30.3 µM, […]",29.27%
CC(C)N1Cc2cccc(NCC(=O)N(C)C3CCCCC3)c2C1,Percent Effect,"30.3 µM, […]",17.74%
CC(C)N1Cc2cccc(NCC(=O)N(C)C)c2C1,Percent Effect,"30.3 µM, […]",62.8%
CC(C)C(C)N1Cc2cccc(NCC(=O)N(C)C)c2C1 (stereo not given),Percent Effect,"30.3 µM, […]",29.96%
Cc1cc(NC(=O)NCC2COc3ccccc3C2)no1 (stereo not given),Percent Effect,30 µM,-28.91%
Fc1ccc(CN2CCO[C@H]3[C@H](OCc4ccncc4)CC[C@@H]32)cc1.O=C(O)C(F)(F)F.O=C(O)C(F)(F)F,Percent Effect,"30.3 µM, […]",43.4%
CN(C)C(=O)CO[C@@H]1CN(Cc2ccccc2F)[C@@H]2CCCO[C@@H]21.O=C(O)C(F)(F)F,Percent Effect,"30.3 µM, […]",10.19%
Cc1cccc(CN2CCO[C@H]3[C@@H](OCc4ccncc4)CC[C@@H]32)n1.O=C(O)C(F)(F)F.O=C(O)C(F)(F)F.O=C(O)C(F)(F)F,Percent Effect,"30.3 µM, […]",12.49%
Fc1ccccc1CN1C[C@H](OCC2CCOCC2)[C@H]2OCCC[C@H]21.O=C(O)C(F)(F)F,Percent Effect,"30.3 µM, […]",-19.24%
COc1ccc(CN2CCO[C@H]3[C@H](OCc4ccncc4)CC[C@@H]32)cc1.O=C(O)C(F)(F)F.O=C(O)C(F)(F)F,Percent Effect,"30.3 µM, […]",60.6%
Fc1ccccc1CN1C[C@@H](OCc2ccncc2)[C@H]2OCCC[C@H]21.O=C(O)C(F)(F)F.O=C(O)C(F)(F)F,Percent Effect,"30 µM, 30.03 µM",54.27%
Cn1cc(S(=O)(=O)N(Cc2ccc(F)cc2F)C2CC2)cc1C(N)=O,Percent Effect,"30.3 µM, […]",34.27%
CNS(=O)(=O)CC1CCCN1C(=O)c1ccc(C)c(C)c1 (stereo not given),Percent Effect,"30.3 µM, […]",-9.061%
O=c1cc(-c2ccccc2)nc2n1CCCCC2,Percent Effect,"30.3 µM, […]",-39.42%
COCC(=O)NCc1cc2n(n1)CCCN(CCCC1CCCC1)C2,Percent Effect,"30.3 µM, […]",20.98%
COCC(=O)N1CCC2(CCN(c3cnn(C)c3)C2=O)C1 (stereo not given),Percent Effect,"30.3 µM, […]",13.44%
O=C([C@@H]1C[C@@H]2CCN(C3CCOCC3)C[C@@H]2O1)N1CCOCC1,Percent Effect,"30.3 µM, […]",9.764%
Cc1nn(C)cc1CN(C)C(=O)c1cnccn1,Percent Effect,"30.3 µM, […]",-25.04%
CCC(=O)NCCNC(=O)c1nn(C)c(C)c1Cl,Percent Effect,"30.3 µM, […]",-0.8741%
CCN1CCN(C[C@@H]2CN(c3ncc(Cl)cc3Cl)C[C@@H]2CO)CC1,Percent Effect,"30.3 µM, […]",62.72%
CCN1CCN(C[C@@H]2CN(c3ncc(Cl)cc3F)C[C@@H]2CO)CC1,Percent Effect,"30.3 µM, […]",46.16%
CCN1CCN(C[C@@H]2CN(c3ncccc3Cl)C[C@@H]2CO)CC1,Percent Effect,"30.3 µM, […]",25.54%
O=C(NCCc1nccs1)[C@H](c1ccccc1)n1cnnn1,Percent Effect,"30.3 µM, […]",10.58%
Cc1c[nH]nc1C1CCN(C(=O)C2CCOCC2)C1 (stereo not given),Percent Effect,"30.3 µM, […]",-3.336%
CCCNc1cc(-c2c[nH]nc2C2CCN(C(=O)C3CCC3)C2)ccn1 (stereo not given),Percent Effect,"30.3 µM, […]",53.3%
CC(C)N1CCC(c2n[nH]cc2-c2ccnc(N)c2)C1 (stereo not given),Percent Effect,"30.3 µM, […]",28.17%
CC(=O)N1CCC(c2n[nH]cc2-c2ccnc(N)c2)C1 (stereo not given),Percent Effect,"30.3 µM, […]",29.98%
CC(C)OCC(=O)N1CCC(c2ncncc2-c2ccnc(N)c2)C1 (stereo not given),Percent Effect,"30.3 µM, […]",-5.314%
Nc1cc(-c2c[nH]nc2C2CCN(C(=O)C3CCCC3)C2)ccn1 (stereo not given),Percent Effect,"30.3 µM, […]",42.83%
Nc1cc(-c2c[nH]nc2C2CCCCN2C(=O)C2CCCC2)ccn1 (stereo not given),Percent Effect,"30.3 µM, […]",12.99%
CN1CCC(c2n[nH]cc2-c2ccnc(N)c2)C1 (stereo not given),Percent Effect,"30.3 µM, […]",52.81%
CC(C)Nc1cc(-c2c[nH]nc2C2CCN(C(=O)C3CCC3)C2)ccn1 (stereo not given),Percent Effect,"30.3 µM, […]",63.06%
CC(C)CNc1cc(-c2c[nH]nc2C2CCN(C(=O)C3CC3)C2)ccn1 (stereo not given),Percent Effect,"30.3 µM, […]",60.8%
CC(C)Nc1cc(-c2c[nH]nc2C2CCN(C(=O)C3CC3)C2)ccn1 (stereo not given),Percent Effect,"30.3 µM, […]",49.22%
Cc1c[nH]nc1C1CCN(C(=O)C2CCCC2)C1 (stereo not given),Percent Effect,"30.3 µM, […]",-28.74%
COCCNC(=O)[C@H]1CN(Cc2cccs2)C[C@H]2OCC[C@@H]12.O=C(O)C(F)(F)F,Percent Effect,"30.3 µM, […]",-23.24%
Cn1cc(-c2cc(C(F)(F)F)nn2CCC#N)cn1,Percent Effect,"30.3 µM, […]",-0.6212%
CCCn1nccc1-c1nccnc1CC1CCN(C(C)=O)CC1,Percent Effect,"30.3 µM, […]",-24.99%
NCCn1nc(C2CCN(C(=O)CC3CCCCC3)C2)c2nccnc21 (stereo not given),Percent Effect,"30 µM, 30.03 µM",-5.021%
Nc1ccc(C(=O)N2C[C@@H]3CC[C@H](C2)N(Cc2ccccc2)C3)cn1,Percent Effect,"30.3 µM, […]",19.02%
COC1COC2(CCN(CC3CC3)CC2)C1.O=C(O)C(F)(F)F (stereo not given),Percent Effect,"30.3 µM, […]",18.41%
COCCC(=O)N1C[C@@H](c2ccc(F)c(F)c2)[C@@]2(CCCC(=O)N2)C1,Percent Effect,"30.3 µM, […]",28.03%
COC(=O)N1CCCC(C(=O)NCCc2c[nH]c3cc(C)ccc23)C1 (stereo not given),Percent Effect,"30.3 µM, […]",6.757%
Cc1ccc(C2CSCCN2C(=O)c2ccc(C(N)=O)cc2)o1 (stereo not given),Percent Effect,"30 µM, 30.03 µM",7.343%
Cc1nccnc1N1C[C@H](NC(=O)CNS(C)(=O)=O)[C@@H](C2CC2)C1,Percent Effect,"30.3 µM, […]",8.886%
Cn1nc(C(=O)N2CCCC2)c2c1CN(CC1CCOCC1)C2,Percent Effect,"30.3 µM, […]",-0.9877%
Cn1nc(C(=O)N2CCOCC2)c2c1CN(CC1CCC1)C2,Percent Effect,"30.3 µM, […]",23.43%
Cn1nc(C(=O)N2CCOCC2)c2c1CN(CC1CC1)C2.O=C(O)C(F)(F)F.O=C(O)C(F)(F)F,Percent Effect,"30.3 µM, […]",55.32%
CC(C)(C)C(=O)NCCC(=O)NC(C)(C)c1ccc2c(c1)OCO2,Percent Effect,"30.3 µM, […]",2.237%
O=C(N1CCCC1)N1CCc2onc(COc3cccnc3)c2C1.O=C(O)C(F)(F)F,Percent Effect,"30.3 µM, […]",0.9186%
c1cncc(OCc2noc3c2CN(Cc2ccoc2)CC3)c1,Percent Effect,"30 µM, 30.03 µM",10.86%
Cc1cnc(N2CCc3onc(COc4cccnc4)c3C2)nc1,Percent Effect,"30.3 µM, […]",77.52%
CNS(=O)(=O)Cc1ccc(CNC(=O)c2cccc(C)n2)cc1,Percent Effect,"30 µM, 30.03 µM",36.89%
Cc1cc2c(cc1NC(=O)NC(C)(C)C)OCO2,Percent Effect,"30.3 µM, […]",-22.07%
Cc1nnc(CN(CCc2ccccc2)C2CCN(C)CC2)s1,Percent Effect,"30.3 µM, […]",1.604%
NCCn1nc(C2CCN(Cc3ccccc3)C2)c2nccnc21 (stereo not given),Percent Effect,"30.3 µM, […]",5.976%
NCCn1nc(C2CCN(Cc3ccc(Cl)c(Cl)c3)C2)c2nccnc21 (stereo not given),Percent Effect,"30 µM, 30.03 µM",52.46%
NCCn1nc(C2CCN(Cc3ccccc3Cl)C2)c2nccnc21 (stereo not given),Percent Effect,"30.3 µM, […]",9.93%
Clc1cccc2c3c([nH]c12)CCN(Cc1cc2n(n1)CCNC2)C3,Percent Effect,"30.3 µM, […]",28.65%
c1ccc2c3c([nH]c2c1)CN(Cc1cc2n(n1)CCNC2)CC3,Percent Effect,"30.3 µM, […]",19.37%
Clc1cccc2c3c([nH]c12)CCN(Cc1cc2n(n1)CCCNC2)C3,Percent Effect,"30.3 µM, […]",94.36%
COc1ccc(C(C)N(C)Cc2c(C(C)C)[nH]c3ncccc23)cc1 (stereo not given),Percent Effect,"30.3 µM, […]",-22.28%
CCN1CCCC1CN(CCN(C)C)S(=O)(=O)c1ccccc1C#N (stereo not given),Percent Effect,"30.3 µM, […]",13.5%
COCc1nc(C(=O)OCC2CCN(c3ccccc3)C2)cs1 (stereo not given),Percent Effect,"30.3 µM, […]",-78.1%
O=C(OCC1CCN(c2ccccc2)C1)c1cscn1 (stereo not given),Percent Effect,"30.3 µM, […]",51.5%
O=C(OCC1CCCN(C(=O)c2ccccc2)C1)c1cscn1 (stereo not given),Percent Effect,"30.3 µM, […]",-48.09%
COc1cc(C(=O)N(Cc2ccc(F)cc2)C2CC2)cc2c1OCCO2,Percent Effect,"30 µM, 30.03 µM",14.84%
CCCNC(=O)N1CCc2ccc(S(=O)(=O)N3CCOCC3)cc2C1,Percent Effect,"30.3 µM, […]",11.75%
CC1=C(CCN2CC[C@@H](N3CCC(O)CC3)[C@H](O)C2)C(C)(C)CCC1,Percent Effect,"30.3 µM, […]",56.28%
CC1=C(CCN2C[C@H](O)[C@@H](N3CCOCC3)C2)C(C)(C)CCC1,Percent Effect,"30.3 µM, […]",-12.68%
CC1=C(CCN2CCCC(O)C2)C(C)(C)CCC1 (stereo not given),Percent Effect,"30.3 µM, […]",25.33%

# — ChEMBL document CHEMBL3988442, “University of Dundee, Small-Polar-MMV Screening Library” (2021)
